Screening results deposited in PubChem by National Center for Advancing Translational Sciences (NCATS).
This is a sample that favours compounds with a hit; in the whole collection about 18% have one here.
Six1-Eya2 inh = inhibitors of human Six1/Eya2 interaction | Q15475+O00167 | AlphaScreen GST-Six1/His-Eya2 binding, biochemical; active compounds read low | activity change, % (no concentration beside the values) | 360,000 tested, 0.56% active; in the data active = activity change below about -65%; inconclusive = mostly about -30% to -63%
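GST-Six1 + His-Eya2 (5X stock: 250/500 nM); Tris pH 8.0, 300 mM NaCl, 0.05% BSA, 0.02% Tween 20; GSH donor/Ni acceptor beads; 1 h 37 °C dark; AlphaScreen readout.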
IL1B secr inh = blocks inflammasome-driven IL-1 beta release; AID 743279; 360,000 tested, 4.7% active; THP-1 LPS/ATP IL-1B secretion, AlphaLISA, 16 h; active compounds read low; activity change, % at 57.5 µM; in the data active = activity change below about -50%; inconclusive = mostly about -30% to -49%
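THP-1 cells pretreated 1 hr with compounds (up to 57.5 uM final), then stimulated with LPS (250 ng/mL final) plus ATP (1.25 mM final); secreted IL-1B measured by AlphaLISA after 16 hr, decreased signal indicating inhibition.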
CtBP-E1A inh = blocks the CtBP interaction with E1A. 340,000 tested, 0.49% active. AlphaScreen GST-E1A/His-CtBP binding, 1536-well; active compounds read low. activity change, % (test concentration not listed); in the data active = activity change below about -65%; inconclusive = mostly about -30% to -63%
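AlphaScreen with 125 nM GST-E1A and 125 nM His-CtBP (5X stocks) in Tris pH 8.0, 300 mM NaCl, BSA, Tween 20, TCEP. Compounds preincubated 2 h at 37 deg C, then glutathione donor/nickel acceptor beads added for 1 h at 37 deg C in dark.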
DT40 TDP1 CPT = DT40-hTDP1 cell growth loss with CPT; chicken DT40 Tdp1-/-;hTDP1 cells + 20 nM CPT, ATP luminescence, 48 h; Potency, µM (doses to about 46.2 µM), actives largely listed as inhibitors; 420,000 tested, 12% active; note: nearly all actives have a fitted effect of over 55% in size
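Chicken DT40 Tdp1-/- cells stably complemented with human TDP1 were seeded at 400 cells/well in medium containing 20 nM camptothecin, exposed to pin-transferred compounds, and grown at 37 °C for at least 48 hr. Viability was read as ATP luminescence.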
DT40 TDP1 no CPT = qHTS for Inhibitors of human tyrosyl-DNA phosphodiesterase 1 (TDP1): qHTS in cells in absence of CPT | DT40 Tdp1-/- hTDP1 cells, no CPT, ATP luminescence, 48 h | Potency, µM (series often up to 46.2 µM), actives largely listed as inhibitors | 420,000 tested, 15% active | AID 686978, 2013; note: nearly all actives have a fitted effect of over 55% in size
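DT40 Tdp1-/-;hTDP1 cells, no CPT (DMSO vehicle only), 400 cells/well; compounds pin-transferred; ≥48 hr, 37 °C; CellTiter-Glo 30 min RT dark, luminescence read.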
TDP1 inh = inhibitors of human tyrosyl-DNA phosphodiesterase TDP1; recombinant TDP1, AlphaScreen DNA substrate cleavage; Q9NUW8; 350,000 tested, 0.28% active; Potency, µM (titrated, usually from 130 µM), usual class: inhibitors; note: nearly all actives have a fitted effect of over 40% in size
Target sequence (Q9NUW8 whole entry, looked up): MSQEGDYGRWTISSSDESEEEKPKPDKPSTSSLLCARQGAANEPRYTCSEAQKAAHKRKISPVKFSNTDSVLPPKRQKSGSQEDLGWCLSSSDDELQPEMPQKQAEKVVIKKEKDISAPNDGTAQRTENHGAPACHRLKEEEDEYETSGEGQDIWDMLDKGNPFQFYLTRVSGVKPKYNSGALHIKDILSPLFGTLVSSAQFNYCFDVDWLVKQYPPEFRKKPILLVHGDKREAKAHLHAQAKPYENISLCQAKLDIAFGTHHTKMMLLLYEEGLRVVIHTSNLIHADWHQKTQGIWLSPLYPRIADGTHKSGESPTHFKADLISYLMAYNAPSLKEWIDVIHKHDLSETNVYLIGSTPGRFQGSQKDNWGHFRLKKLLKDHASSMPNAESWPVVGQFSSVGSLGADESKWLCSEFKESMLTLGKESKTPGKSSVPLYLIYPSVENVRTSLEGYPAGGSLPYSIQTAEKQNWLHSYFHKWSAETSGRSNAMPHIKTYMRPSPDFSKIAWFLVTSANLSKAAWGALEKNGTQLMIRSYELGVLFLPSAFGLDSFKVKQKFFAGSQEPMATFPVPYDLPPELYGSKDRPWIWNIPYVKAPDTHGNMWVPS
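Signal: AlphaScreen proximity between streptavidin donor and anti-FITC acceptor beads on intact substrate. Reaction: Tdp1 1 nM, substrate 15 nM final, 5 min RT after 15 min compound preincubation.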
Hits are given with their value; 0 = inactive; ? = inconclusive; - = no result shown; ! = not confirmed by another sample; [ ] = remark or other dose. Unless noted, calls come from the whole dose curve; as a rule, active = well fitted curve in the direction sought with a large enough effect; inconclusive = small, poorly fitted or top-dose-only effect, or another doubt; inactive = no such curve, though single readings can be large; an effect the other way counts as inactive or inconclusive.

SMILES | Six1-Eya2 inh | IL1B secr inh | CtBP-E1A inh | DT40 TDP1 CPT | DT40 TDP1 no CPT | TDP1 inh
CCC(=C(c1ccc(O)cc1)c1ccc(OCCN(C)C)cc1)c1ccccc1 | 0 | 0 | 0 | 0 | 0 | -
CCOC(=O)CNC(=O)CNC(=O)C(Cc1ccc(N(CCCl)CCCl)cc1)NC(C)=O (centres undefined) | 0 | ? | 0 | 1.3µM | 1.6µM | 0
C[C@@H]1CC([C@H](O)CC2CC(=O)NC(=O)C2)C(=O)[C@@H](C)C1 (some centres undefined) | - | - | - | - | - | 0
Cc1ccc(S(=O)(=O)N(C)C[C@H]2Oc3cc(Br)ccc3S(=O)(=O)N([C@H](C)CO)C[C@H]2C)cc1 | 0 | 0 | 0 | ? | 29µM | -
Cn1c(=O)oc2cc(S(=O)(=O)N3CCC(C(=O)N4CCN(c5ccccc5)CC4)CC3)ccc21 | 0 | 0 | 0 | ? | 20.6µM | 0
Nc1c(C(=O)OC2CCCCC2)c2nc3ccccc3nc2n1CC1CCCO1 (centres undefined) | 0 | ? | 0 | ? | 16.4µM | 0
N[C@@H](Cn1ccc(=O)n(Cc2ccc(C(=O)O)cc2)c1=O)C(=O)O | - | - | - | 0 | 0 | 0
CC(CC(C)(C)N1CC1)=NO | 0 | 0 | 0 | 2.9µM | 3.3µM | -
CCN(CC)C(=O)c1ccc(NC(=O)COc2ccc(-c3nn(C)c(=O)c4ccccc34)cc2)cc1 | 0 | 0 | 0 | 16µM | ? | 0
C[C@]12CCC3C(CC[C@]4(O)C[C@@H](O)CC[C@]34C=O)[C@@]1(O)CC[C@@H]2C1=CC(=O)OC1 (some centres undefined) | - | - | - | 9.4µM | 6µM | 0
COc1cc([C@@H]2c3cc4c(cc3[C@@H](OC)[C@H]3COC(=O)[C@H]23)OCO4)cc(OC)c1O | 0 | 0 | 0 | 1.16µM | 1.3µM | 0
CC(C)(OOC(C)(C)c1ccccc1)c1ccccc1 | - | - | - | - | - | 0
CCOC(=O)C(O)(c1ccc(NC(=O)Oc2ccccc2)cc1)C(F)(F)F (centres undefined) | 0 | 0 | 0 | 0 | ? | 0
COc1cccc(NC(=O)Cn2cc(C(=O)c3ccccc3)c3ccccc32)c1 | - | - | - | ? | ? | 0
CCOc1cc2c(cc1OCC)-n1cccc1C(c1cc(OC)ccc1F)NC2 (centres undefined) | 0 | 0 | 0 | 18µM | 16µM | -
O=[N+]([O-])c1ccc(N2CCCC2)c2ccncc12 | 0 | 0 | - | ? | 21µM | 0
Cc1cccc2c1=NC(=O)/C(=C/c1c(O)[nH]c(=O)[nH]c1=O)C=2 | 0 | 0 | 0 | ? | 0 | 0
CC12Cc3cn[nH]c3C=C1CCC1C2CCC2(C)C1CCC2(C)O (centres undefined) | 0 | -91 | 0 | ? | ? | -
Cc1nn(Cc2ccccc2)c(C)c1C=C1C(=O)NC(=O)NC1=O | 0 | -106 | 0 | 0 | 0 | 0
CN1CC[C@@]2(C)c3cc(O)ccc3N(C)C12 (some centres undefined) | - | - | - | 3.98µM | ? | 0
O=C(Nc1cccc(F)c1)N1CC2(CCN(C(=O)Oc3ccccc3)CC2)C1 | - | - | - | 0 | ? | -
COC(=O)C1=C(c2c(C)noc2C)C[C@@H]2CC[C@H]1N2C(=O)NCCNC(C)=O | 0 | 0 | 0 | 0 | 0 | 0
CN[C@@H]1C[C@@]2(C)O[C@@H]([C@@H]1OC)n1c3ccccc3c3c4c(c5c6ccccc6n2c5c31)C(=O)NC4 | - | - | - | - | - | 0
CCCN(CCC)CCc1c[nH]c2ccc(C(N)=O)cc12 | - | - | - | 0 | 0 | 0
CCOC(=O)c1c(NC(NC(=O)CF)C(Cl)(Cl)Cl)sc2c1CCCC2 (centres undefined) | 0 | 0 | 0 | 13µM | ? | 0
SMILES | Six1-Eya2 inh | IL1B secr inh | CtBP-E1A inh | DT40 TDP1 CPT | DT40 TDP1 no CPT | TDP1 inh
COc1ccc2c(c1OC)C(=O)O[C@@H]2[C@H]1c2cc3c(cc2CCN1C)OCO3 | 0 | 0 | 0 | 0 | 0 | -
CCOc1ccc(CNC(=O)CSc2c3c(nc4cc(Cl)ccc24)CCCC3)cc1 | - | - | - | ? | ? | 0
CCOC(=O)C1=C(c2ccccc2)OC(N)=C(C#N)C1C(C)C (centres undefined) | 0 | 0 | 0 | ? | ? | 0
Cc1ccc(Cn2cccc(C(=O)Nc3nc4ccc(C)cc4s3)c2=O)cc1 | - | - | - | 0 | 0 | 0
Cc1ccc2c(c1)C1CN(C)CCC1N2C(=O)Nc1cccc(Cl)c1 (centres undefined) | 0 | -53 | 0 | ? | 23µM | 0
N=C1c2ccccc2CN1c1ncccn1 | 0 | 0 | 0 | 0 | 0 | 0
O=[N+]([O-])c1nccn1CO[C@@H](CO)[C@H](O)CO | - | - | - | ? | 0 | -
CCCCC/C=C\C/C=C\C/C=C\C/C=C\CCCC(=O)NCc1ccc(O)c(OC)c1 | - | - | - | - | - | 0
O=C1Nc2ccccc2Sc2ccccc21 | 0 | 0 | - | 0 | 0 | 0
Cc1cccc(-n2c(/C=C/c3c[nH]c4ccccc34)nc3ccccc3c2=O)c1 | - | - | - | 2.59µM | 2.59µM | 0[12.3 µM]
CN1CC[C@]23c4c5ccc(O)c4OC2[C@H](O)C=CC3[C@H]1C5 (some centres undefined) | 0 | 0 | 0 | 0 | 0 | 0
c1ccc(-c2ccc(-c3n(-c4ccccn4)c4ccccc4[n+]3-c3ccccn3)cc2)cc1 | 0 | 0 | - | 5.8µM | 8.2µM | 0
CCOc1cc(CNCCc2c[nH]c3ccccc23)cc(Cl)c1OCC | 0 | -97 | 0 | 16µM | 18µM | 0
COC(C)C(O)(C(=O)OC1=CCN2CC[C@H](O)[C@H]12)C(C)C (some centres undefined) | - | - | - | 10.6µM | 21.1µM | 0
Cc1nn(Cc2ccccc2)c(C)c1C(=O)NCc1ccccc1 | 0 | 0 | 0 | 0 | 0 | 0
CNC(=O)Oc1ccc2c(c1)C1(C)CCN(C)C1N2C (centres undefined) | - | - | - | 23.7µM | 29.9µM | 0
O=C(O)C(Cc1cnc[nH]1)NS(=O)(=O)c1ccc(Br)cc1 (centres undefined) | 0 | 0 | 0 | 0 | 0 | 0
Fc1ccc(CNCCc2ccccc2F)cc1 | 0 | 0 | 0 | 0 | 0 | 0
COc1cc(C2c3cc4c(cc3C(O)C3COC(=O)C23)OCO4)cc(OC)c1O (centres undefined) | - | - | - | 0.259µM | 0.206µM | 0
COc1ccc2c(c1OC)C(=O)O[C@H]2[C@@H]1c2cc3c(cc2CCN1C)OCO3 | 0 | 0 | 0 | 0 | 0 | -
Cc1c(NP(=S)(C(C)(C)C)C(C)(C)C)c(=O)n(-c2ccccc2)n1C | 0 | 0 | 0 | 0 | 0 | 0
CN(C[C@H](Cc1ccccc1)N(C[C@H](Cc1ccccc1)N(CC1(c2ccccc2)CC1)N=O)N=O)N=O | 0 | 0 | 0 | ? | 18µM | 0
c1ccc2c(c1)-c1cccc3cccc-2c13 | 0 | 0 | 0 | 0 | 0 | 0
COc1ccc(CCNC(=O)c2ccc3c(c2)N(Cc2cccc(Cl)c2)C(=O)CS3)cc1OC | - | - | - | 21µM | 23µM | 0
N#CC(C#N)=NNc1ccc(-n2ccc(C(F)(F)F)n2)cc1 | 0 | -83 | 0 | 2.3µM | 1.6µM | 0
Fc1ccccc1CNCCc1c[nH]c2ccccc12 | 0 | 0 | 0 | 16.4µM | ? | -
Cc1cccc(C2=NN(c3ccc(Br)cc3)[C@@H](C(=O)N3CCOC3=O)[C@@H]2c2ccc([N+](=O)[O-])cc2)c1 | 0 | 0 | 0 | ? | ? | 0
Cc1cccc(OP(=O)(Oc2ccccc2)OC(c2ccccc2)C(F)(F)F)c1 (centres undefined) | 0 | 0 | 0 | 0 | 18µM | 0
COC(=O)C1=C(c2cc3ccccc3o2)C[C@@H]2CC[C@H]1N2C(=O)N1CCCC1 | 0 | 0 | 0 | ? | 16µM | -
